Source: PubChem BioAssay AID1851 (National Center for Advancing Translational Sciences (NCATS), 2009)
Values joined by “and” are separate entries in the source; they are usually repeats but may differ in a detail not shown here. Identical values can stand only once. In all, about 16,000 compounds went through this assay and about 5,700 (36%) were called active. About 24% were inconclusive and are not listed. The call rests on the fitted dose curve; in most records, active means well fitted curve in the direction sought with a large enough effect; inconclusive means small, poorly fitted or top-dose-only effect, or effect the other way; inactive means no such curve, though single readings can be large or run the other way. Some of the results follow.

Biological target: Cytochrome P450 1A2 (Homo sapiens) (UniProt P05177)
Assay: Cytochrome panel assay with activity outcomes
Conditions: recombinant CYP, pro-luciferin dealkylation, luminescence, p450-cyp1a2; series mostly up to 57.1 µM
On the % scale 0 is the no-effect control and ±100 the full control effect.

Cytochrome P450 1A2 (Homo sapiens), sequence (P05177 whole entry, looked up): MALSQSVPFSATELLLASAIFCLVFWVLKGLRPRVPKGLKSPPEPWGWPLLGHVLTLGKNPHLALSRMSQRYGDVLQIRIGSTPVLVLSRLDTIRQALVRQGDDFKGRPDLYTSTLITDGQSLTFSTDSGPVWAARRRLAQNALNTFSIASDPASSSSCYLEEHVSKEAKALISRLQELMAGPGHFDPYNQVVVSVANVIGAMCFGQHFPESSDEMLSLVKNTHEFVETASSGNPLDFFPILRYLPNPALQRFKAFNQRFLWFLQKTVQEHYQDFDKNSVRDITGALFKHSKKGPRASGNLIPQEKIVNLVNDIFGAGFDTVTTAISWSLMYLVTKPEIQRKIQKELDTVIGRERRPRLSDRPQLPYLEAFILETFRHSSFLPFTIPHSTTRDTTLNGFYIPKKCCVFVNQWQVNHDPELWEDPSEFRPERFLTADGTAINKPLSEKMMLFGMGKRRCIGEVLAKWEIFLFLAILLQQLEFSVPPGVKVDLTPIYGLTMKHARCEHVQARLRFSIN

Row | SMILES | AC50 | activity, negative = inhibition
1 | Cc1ccccc1NC(=O)CSc1nnc(-c2ccccc2)n1-c1ccccc1 | inactive | –
2 | O=C(CSc1nc(-c2ccccc2)nc2ccccc12)Nc1nccs1 | 0.158 µM (active) | –
3 | CC[C@@H](C)[C@H]1O[C@]2(CC[C@@H]1C)C[C@@H]1C[C@H](C/C=C(/C)[C@H](O[C@@H]3C[C@H](OC)[C@H](O[C@@H]4C[C@H](OC)[C@@H](O)[C@H](C)O4)[C@H](C)O3)[C@@H](C)/C=C\C=C3CO[C@@H]4[C@H](O)C(C)=C[C@@H](C(=O)O1)[C@]34O)O2 (tested in a mixture with another compound) | inactive | –
4 | Cc1ccc(/C(N)=N/OC(=O)Cc2cccs2)cc1 | 15.8 µM (active) | –
5 | C=CCn1c(=O)c(C(=O)NCCN(CC)CC)c(O)c2ccccc21 | 1.41 µM (active) | –
6 | O=C1S/C(=C/c2ccc(N3CCOCC3)o2)C(=O)N1Cc1ccc(F)cc1 | 3.55 µM (active) | –
7 | Cc1ccc(NC2=NC(c3ccccc3)n3c(nc(C)cc3=O)N2)c(C)c1 (configuration not stated) | inactive | –
8 | CC(=O)OC[C@H]1O[C@@H](O/N=C\[C@@H](C)[C@H](OCc2ccccc2)C(C)C)[C@H](OC(C)=O)[C@@H](OC(C)=O)[C@H]1OC(C)=O | – | -8.7% [at 11.4 µM] (inactive)
9 | COc1ccc(OC)c(C2C(C(=O)Nc3nc4ccccc4s3)=C(C)NC3=C2C(=O)CCC3)c1 (configuration not stated) | 1.41 µM (active) | –
10 | CN(NC(=O)NN)c1ncc(C(F)(F)F)cc1Cl | 14.1 µM (active) | –
11 | CCC(C)n1nnc2c(=O)oc3ccccc3c21 (configuration not stated) | 0.708 µM (active) | –
12 | CCOC(=O)COc1c(OC)cc(Cl)cc1C1Nc2ccccc2C(=O)N1c1ccc(F)cc1 (configuration not stated) | inactive | –
13 | COc1ccc(NC(=O)CSc2nncn2C)c([N+](=O)[O-])c1 | 11.2 µM (active) | –
14 | COc1cccc(OCC(=O)NN=C2c3ccccc3-c3ccccc32)c1 | 0.501 µM (active) | –
15 | COc1ccc(N(C(=O)Cn2nnc3ccccc32)C2(C(=O)NC3CCCC3)CCCCC2)cc1 | inactive | –
16 | CCOC(=O)c1cc(-c2ccccc2)sc1NC(=O)c1ccc(OC)cc1 | 8.91 µM (active) | –
17 | CN1C(=O)CC[C@@H]1c1cccnc1 | inactive | –
18 | CC(NC(=O)c1cccc(F)c1)C(c1cccs1)N1CCN(C)CC1 (configuration not stated) | inactive | –
19 | CNc1ccnc(-c2c(C)noc2C)n1 | 1.26 µM (active) | –
20 | Cc1cc(NC(=O)C2CCCCC2)nc2c1c(=O)oc1ccccc12 | 3.16 µM (active) | –
21 | COc1ncc2nc(-c3ccc(F)cc3)c(=O)n(C)c2n1 | 0.501 µM (active) | –
22 | CCOc1cc(CN2CCN(c3ccc(C(C)=O)cc3)CC2)ccc1OC | inactive | –
23 | Cn1c(=O)c2c(nc(N3CCN(c4ccccn4)CC3)n2Cc2ccccc2Cl)n(C)c1=O | inactive | –

Row | SMILES | AC50 | activity, negative = inhibition
24 | COc1ccc(NC(=O)N2CCCC3(CCN(C(=O)c4ccc(OC)cc4)CC3)C2)cc1 | inactive | –
25 | COc1ccccc1-c1cncnc1-n1ccnc1 | 12.6 µM (active) | –
26 | C[C@@H](Cc1cccc(C(F)(F)F)c1)NCCOC(=O)c1ccccc1 | 0.794 µM (active) | –
27 | Cc1ccc(S(=O)(=O)c2cc(C#N)c(=O)[nH]c2N)cc1 | inactive | –
28 | CCCCN(C(=O)Nc1ccc(OCC)cc1)C1CCN(C(C)=O)CC1 | inactive | –
29 | NS(=O)(=O)c1ccc(NS(=O)(=O)c2ccc(NC(=O)c3ccc(-c4ccccc4)cc3)cc2)cc1 | inactive | –
30 | COc1cccc(-c2csc(N3CCN(C(=S)Nc4ccccc4)CC3)n2)c1 | 3.16 µM (active) | –
31 | COc1ccccc1OCCOc1ccc(/C=C2/C(=N)N3OC(C)=CC3=NC2=O)cc1OC | inactive | –
32 | CC(=O)N=c1sc(S(N)(=O)=O)nn1C | inactive | –
33 | NS(=O)(=O)c1ccc(N=C2C(=O)Nc3ccccc32)cc1 | – | -12.7% [at 2.29 µM] (inactive)
34 | Cc1cc(C)n2nc(SCC(=O)N/N=C/c3ccccc3F)nc2n1 | 15.8 µM (active) | –
35 | CCN1CCCC1CNC(=O)CCNC(=O)c1cc(OC)c(OC)c(OC)c1 (configuration not stated) | inactive | –
36 | Cc1ccccc1-c1nc(NC2CC2)c2ccccc2n1 | 0.501 µM (active) | –
37 | COc1cccc(C(=O)N(Cc2ccccc2)Cc2cc3cc4c(cc3[nH]c2=O)OCCO4)c1 | 14.1 µM (active) | –
38 | Cc1ncc([N+](=O)[O-])n1CCO | inactive | –
39 | O=C(NCCN1CCN(Cc2ccccc2)CC1)C1CC(=O)N(C2CCCC2)C1 (configuration not stated) | inactive | –
40 | COC(=O)c1ccc(NC(=O)C2CCCCC2C(=O)O)cc1 (configuration not stated) | inactive | –
41 | CCOC(=O)O[C@]1(C(=O)COC(=O)CC)CC[C@@H]2[C@@H]3CCC4=CC(=O)C=C[C@@]4(C)[C@H]3[C@H](O)C[C@]21C | inactive | –
42 | Cc1cc(C)cc(NC(=O)N2CCCC2C(=O)Nc2ccc(-n3cnnn3)c(C)c2)c1 (configuration not stated) | inactive | –
43 | CCn1c(CSCc2ccc(C)cc2)nnc1SCC(=O)NCc1ccccc1 | inactive | –
44 | O=C(NC(NCc1ccccc1)C(Cl)(Cl)Cl)c1cccnc1 (configuration not stated) | inactive | –
45 | O=C1[C@@H]2[C@H]3[C@H](O)[C@H](O)C/C(=N/OC[C@@H](O)COCc4ccco4)[C@H]3CC[C@H]2C(=O)N1c1ccc(F)cc1F | – | 0.735% [at 11.4 µM] (inactive)
46 | CC(=O)NCCNc1ncncc1-c1ccc(N(C)C)cc1 | 6.31 µM (active) | –

Row | SMILES | AC50 | activity, negative = inhibition
47 | O=C(O)[C@@H]1CCCN1 | – | -12% [at 11.4 µM] (inactive)
48 | CS(=O)(=O)Nc1cccc(-c2cc(Nc3ccccc3)ncn2)c1 | 0.398 µM (active) | –
49 | C#CCOC(=O)NC(/C=C/CCCC)c1ccccc1 (configuration not stated) | 15.8 µM (active) | –
50 | O=c1cnc2cnc(Oc3cccc(Cl)c3)nc2n1C1CC1 | 2.51 µM (active) | –
51 | COCC(=O)N1CCC2(CCCN(c3ccncc3)C2)CC1 | inactive | –
52 | C[n+]1ccccc1/C=N\O | – | -6.64% [at 25.6 µM] (inactive)
53 | CCCCC[C@H](O)c1cccc(OCc2ccc3ccccc3n2)c1 | 0.794 µM (active) | –
54 | Cc1cccc(C(=O)N/N=C/c2ccc(OCC(=O)N3CCCCC3)cc2)c1 | inactive | –
55 | COc1ccc(NC(=O)N2CC3(CCN(C(=O)c4ccc(OC)cc4)CC3)C2)cc1 | inactive | –
56 | COc1ccccc1NC(=O)c1cnc2n(c1=O)CCS2 | 2.24 µM (active) | –
57 | O=C(CSc1n[nH]c(-c2ccccc2O)n1)N1CCCc2ccccc21 | 2 µM (active) | –
58 | NCCCS(=O)(=O)O | inactive | –
59 | Cc1ccc(NCCC(=O)c2ccc(Cl)cc2)cc1 | 0.251 µM (active) | –
60 | Cc1nn(C)c(Cl)c1NC(=O)OCc1ccc(F)cc1 | 14.1 µM (active) | –
61 | Cc1noc(C)c1-c1cc(Nc2ccccc2)ncn1 | 1.26 µM (active) | –
62 | Clc1ccccc1-c1ccc2ncnc(NCCN3CCOCC3)c2c1 | 5.01 µM (active) | –
63 | Cc1cc2c(nc1C)CCCN2C[C@@H](O)CN1CCN(C)CC1 | – | -2.48% [at 11.4 µM] (inactive)
64 | COC(=O)CN1C(=O)S/C(=C/c2ccc(N3CCCCC3)o2)C1=O | 0.891 µM (active) | –
65 | COc1ccccc1N1CCN(CCCNc2cc(=O)n(C)c(=O)n2C)CC1 | inactive | –
66 | O=C(c1cnccn1)N1CCC2(CCN(Cc3nccs3)CC2)CC1 | inactive | –
67 | CN(C)Cc1cc(Cl)c(O)c(CN(C)C)c1 | – | -10.7% [at 11.4 µM] (inactive)
68 | Cc1cc(-c2cccc([N+](=O)[O-])c2)nc2ccc3ccccc3c12 | 0.631 µM (active) | –
69 | O=C1C[C@@H](O)[C@@H](O)[C@H]2[C@@H]3C(=O)N(C4CCCCC4)C(=O)[C@@H]3CC[C@H]12 | – | 4% [at 11.4 µM] (inactive) and -9.85% [at 11.4 µM] (inactive) and 5.4% [at 11.4 µM] (inactive)

Row | SMILES | AC50 | activity, negative = inhibition
70 | Cc1ccccc1NC(=O)CN1CCC(n2nnc3ccccc32)CC1 | inactive | –
71 | COc1ccccc1N/C(=N/S(=O)(=O)c1ccc(C)cc1)c1ccc(Cl)cc1 | inactive | –
72 | CC(Sc1ccc2c(c1)OCCO2)C(=O)Nc1ncc(Cl)cc1Cl (configuration not stated) | 6.31 µM (active) | –
73 | CCOc1ccc(C(C)=O)cc1N1C(=O)C2C(C1=O)C1C=CC2C12CC2 (configuration not stated) | inactive | –
74 | CNC(=S)N1CCN(c2cccc(OC)c2)CC1 | 15.8 µM (active) | –
75 | CCN1C(=O)C(CC(=O)Nc2ccc(OC)cc2)N(Cc2cccnc2)C1=S (configuration not stated) | inactive | –
76 | COCCCNC(=O)CCC(=O)Nc1ccc2nc(N3CCOCC3)cc(C)c2c1 | inactive | –
77 | Cc1cc(C)c(NC(=O)NC(=O)c2ccc(F)cc2)c(C)n1 | inactive | –
78 | COc1cc(C(=O)NCCC(C)C)c([N+](=O)[O-])cc1OC | inactive | –
79 | CCn1c(=O)c2c(O)cc(=O)oc2c2ccccc21 | 11.2 µM (active) | –
80 | CCOc1ccccc1NC(=O)CN1CCC(NC(=O)c2ccccc2)CC1 | inactive | –
81 | CN(C)C(=O)c1ccc(-c2cncnc2NCc2cccs2)cc1 | 20 µM (active) | –
82 | C[C@H](N[C@@H](C)COc1ccccc1)[C@H](O)c1ccc(O)cc1 | 5.01 µM (active) | –
83 | COc1cc2c(cc1OC)-c1cc3ccc(OC)c(OC)c3c[n+]1CC2 | inactive | –
84 | CCS(=O)(=O)N1CCCC(C(=O)NCCCOC(C)C)C1 (configuration not stated) | inactive | –
85 | Nc1cc(N)nc(SCC(=O)c2ccccc2)n1 | inactive | –
86 | CCc1nc(N[C@H](C(=O)O)C(C)CC)c2oc3ccccc3c2n1 (some centres not stated) | inactive | –
87 | Cc1ccc(Sc2nc(-c3ccccc3)ccc2C#N)cc1 | 2.82 µM (active) | –
88 | CC1(C)CCCN(C(=O)c2coc(=O)c(Br)c2)C1 | inactive | –
89 | Cc1ccc(C)c(S(=O)(=O)NC(CC(C)C)C(=O)O)c1 (configuration not stated) | inactive | –
90 | CC1(C)S[C@@H]2[C@H](NC(=O)[C@H](C(=O)O)c3ccsc3)C(=O)N2[C@H]1C(=O)O | – | -3.26% [at 25.6 µM] (inactive)
91 | Cc1cccc(OCC(=O)N/N=C\C=C\c2ccc3c(c2)OCO3)c1C | 5.01 µM (active) | –
92 | CCCN(CCC)CCc1cccc2c1CC(=O)N2 | inactive | –
